In all, about 5,500 compounds went through this assay and about 2,000 (36%) were called active. Roughly 18% stayed inconclusive and do not appear here. Cut-off read from the data, not from the text of the source: active = normalized growth mostly below about 0.91 (no sharp cut-off); inconclusive = no clear call, values can overlap the other calls; inactive = mostly above about 0.92. The list shows a part of the results.
Assay: chemical genetic growth profiling, strain panel (AID 1159580);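 note: tested at 20 µM; growth read once vehicle control cultures reached saturation at 30 °C; 1 = growth at the plate median or of vehicle wells; lower values mean less growth of the strain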
Details: growth OD

Measured: normalized growth

CCN1CCCC(OC(=O)C(c2ccccc2)c2ccccc2)C1 (centres undefined)
inactive: S. cerevisiae deletion strains, locus YJR075W, strain HOC1, active compounds read low 1 | S. cerevisiae deletion strains, locus YKL009W, strain mrt4, active compounds read low 1.02 | S. cerevisiae deletion strains, locus YKL068W, active compounds read low 0.999 | S. cerevisiae deletion strains, locus YKL085W, strain MDH1 (second series), active compounds read low 1.01 | S. cerevisiae deletion strains, locus YKL085W, strain MDH1, active compounds read low 1.01 | S. cerevisiae deletion strains, locus YKL160W, strain elf1, active compounds read low 0.983 | S. cerevisiae deletion strains, locus YKL190W, strain CNB1, active compounds read low 1.01 | S. cerevisiae deletion strains, locus YKR001C, strain vps1, active compounds read low 1.02 | S. cerevisiae deletion strains, locus YKR026C, strain gcn3, active compounds read low 0.996 | S. cerevisiae deletion strains, locus YKR091W, strain srl3, active compounds read low 0.992 | S. cerevisiae deletion strains, locus YLL001W, strain dnm1, active compounds read low 0.971 | S. cerevisiae deletion strains, locus YLL026W, active compounds read low 0.992 | S. cerevisiae deletion strains, locus YLL041C, strain sdh2, active compounds read low 0.987 | S. cerevisiae deletion strains, locus YLR027C, strain aat2, active compounds read low 0.983 | S. cerevisiae deletion strains, locus YLR039C, strain RIC1, active compounds read low 1.07 | S. cerevisiae deletion strains, locus YLR058C, strain SHM2, active compounds read low 1.01 | S. cerevisiae deletion strains, locus YLR102C, strain apc9, active compounds read low 1.01 | S. cerevisiae deletion strains, locus YLR113W, strain HOG1, active compounds read low 0.958 | S. cerevisiae deletion strains, locus YLR221C, strain rsa3, active compounds read low 0.991 | S. cerevisiae deletion strains, locus YLR258W, strain gsy2, active compounds read low 0.977 | S. cerevisiae deletion strains, locus YLR262C, strain YPT6 (second series), active compounds read low 1.02 | S. cerevisiae deletion strains, locus YLR262C, strain YPT6, active compounds read low 1.08 | S. cerevisiae deletion strains, locus YLR268W, strain sec22, active compounds read low 1.01 | S. cerevisiae deletion strains, locus YLR320W, strain mms22, active compounds read low 0.982 | S. cerevisiae deletion strains, locus YLR330W, strain CHS5, active compounds read low 1.02 | S. cerevisiae deletion strains, locus YLR342W, strain FKS1 (second series), active compounds read low 1.01 | S. cerevisiae deletion strains, locus YLR342W, strain FKS1, active compounds read low 0.985 | S. cerevisiae deletion strains, locus YLR357W, strain rsc2, active compounds read low 0.933 | S. cerevisiae deletion strains, locus YLR370C, strain arc18, active compounds read low 0.994 | S. cerevisiae deletion strains, locus YLR371W, strain rom2, active compounds read low 1.01 | S. cerevisiae deletion strains, locus YLR384C, strain iki3, active compounds read low 0.983 | S. cerevisiae deletion strains, locus YLR418C, strain cdc73, active compounds read low 0.998 | S. cerevisiae deletion strains, locus YML016C, strain PPZ1, active compounds read low 1 | S. cerevisiae deletion strains, locus YML032C, strain rad52, active compounds read low 1.01 | S. cerevisiae deletion strains, locus YML120C, strain ndi1, active compounds read low 0.961 | S. cerevisiae deletion strains, locus YML124C, strain tub3, active compounds read low 1 | S. cerevisiae deletion strains, locus YMR058W, strain fet3, active compounds read low 0.982 | S. cerevisiae deletion strains, locus YMR078C, strain ctf18, active compounds read low 1 | S. cerevisiae deletion strains, locus YMR125W, strain sto1, active compounds read low 0.977 | S. cerevisiae deletion strains, locus YMR129W, active compounds read low 0.969 | S. cerevisiae deletion strains, locus YMR205C, strain PFK2, active compounds read low 0.984 | S. cerevisiae deletion strains, locus YMR223W, strain ubp8, active compounds read low 1.01 | S. cerevisiae deletion strains, locus YMR231W, strain pep5, active compounds read low 0.998 | S. cerevisiae deletion strains, locus YMR307W, strain GAS1, active compounds read low 1.09 | S. cerevisiae deletion strains, locus YNL067W, strain RPL9B, active compounds read low 1.01 | S. cerevisiae deletion strains, locus YNL071W, strain lat1, active compounds read low 0.973 | S. cerevisiae deletion strains, locus YNL153C, strain GIM3, active compounds read low 0.992 | S. cerevisiae deletion strains, locus YNL183C, strain NPR1, active compounds read low 0.943 | S. cerevisiae deletion strains, locus YNL209W, strain ssb2, active compounds read low 1.01 | S. cerevisiae deletion strains, locus YNL233W, strain BNI4, active compounds read low 1.01 | S. cerevisiae deletion strains, locus YNL248C, strain rpa49, active compounds read low 0.989 | S. cerevisiae deletion strains, locus YNL250W, strain rad50, active compounds read low 1 | S. cerevisiae deletion strains, locus YNL271C, strain bni1, active compounds read low 1.01 | S. cerevisiae deletion strains, locus YNL298W, strain CLA4, active compounds read low 1.01 | S. cerevisiae deletion strains, locus YNL307C, strain MCK1, active compounds read low 1.01 | S. cerevisiae deletion strains, locus YNL322C, strain KRE1 (second series), active compounds read low 0.992 | S. cerevisiae deletion strains, locus YNL322C, strain KRE1, active compounds read low 1.01 | S. cerevisiae deletion strains, locus YNR049C, strain mso1, active compounds read low 0.981 | S. cerevisiae deletion strains, locus YNR052C, strain pop2, active compounds read low 1.02 | S. cerevisiae deletion strains, locus YOL006C, strain TOP1, active compounds read low 0.982 | S. cerevisiae deletion strains, locus YOL012C, strain htz1 1.06 | S. cerevisiae deletion strains, locus YOL147C, strain pex11, active compounds read low 1 | S. cerevisiae deletion strains, locus YOR001W, strain rrp6, active compounds read low 0.973 | S. cerevisiae deletion strains, locus YOR061W, strain CKA2, active compounds read low 1.01 | S. cerevisiae deletion strains, locus YOR069W, strain VPS5, active compounds read low 1.01 | S. cerevisiae deletion strains, locus YOR070C, strain gyp1, active compounds read low 0.998 | S. cerevisiae deletion strains, locus YOR080W, strain dia2, active compounds read low 0.975 | S. cerevisiae deletion strains, locus YOR083W, strain WHI5, active compounds read low 0.98 | S. cerevisiae deletion strains, locus YOR106W, strain vam3, active compounds read low 0.988 | S. cerevisiae deletion strains, locus YOR136W, strain idh2, active compounds read low 1 | S. cerevisiae deletion strains, locus YOR144C, strain elg1, active compounds read low 0.996 | S. cerevisiae deletion strains, locus YOR184W, strain ser1, active compounds read low 1.04 | S. cerevisiae deletion strains, locus YOR231W, strain MKK1, active compounds read low 0.983 | S. cerevisiae deletion strains, locus YOR265W, strain rbl2, active compounds read low 0.995 | S. cerevisiae deletion strains, locus YOR270C, strain vph1, active compounds read low 0.987 | S. cerevisiae deletion strains, locus YOR290C, strain snf2, active compounds read low 0.98 | S. cerevisiae deletion strains, locus YOR316C, strain cot1, active compounds read low 1.01 | S. cerevisiae deletion strains, locus YPL051W, strain arl3, active compounds read low 0.988 | S. cerevisiae deletion strains, locus YPL055C, strain LGE1, active compounds read low 0.996 | S. cerevisiae deletion strains, locus YPL078C, strain atp4, active compounds read low 0.974 | S. cerevisiae deletion strains, locus YPL106C, strain sse1, active compounds read low 0.97 | S. cerevisiae deletion strains, locus YPL240C, strain hsp82, active compounds read low 0.991 | S. cerevisiae deletion strains, locus YPL256C, strain CLN2, active compounds read low 0.979 | S. cerevisiae deletion strains, locus YPR119W, strain clb2, active compounds read low 1.01 | S. cerevisiae deletion strains, locus YPR141C, strain kar3, active compounds read low 1 | S. cerevisiae deletion strains, locus YPR163C, strain tif3, active compounds read low 1 | S. cerevisiae deletion strains, locus YPR167C, strain met16, active compounds read low 1.01 | S. cerevisiae deletion strains, strain wtn01, active compounds read low 1 | S. cerevisiae strains, strain wild type, active compounds read low 1.01

Source: PubChem BioAssay AID1159580 (chemical genetic matrix, 2015)
